This is a sample that favours compounds with a hit; in the whole collection about 4.5% have one here.
ssDAF12 agonist: activators of S. stercoralis DAF-12 nuclear receptor; activation, % at 6.8 µM; HEK293 ssDAF-12/GRIP1 lit1-tk-luc reporter, luminescence; % of 3 µM dafachronic acid response; 1% of 370,000 active;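 active = activation above the mean over all tested compounds plus 3 SD, cut at about 0.9% in these data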
hgDAF-12 ag: hgDAF-12 agonism, primary luciferase screen; 1.8% of 370,000 active; activation, % at 6.8 µM; HEK293 GAL4-hgDAF12 UAS-luciferase reporter, agonist luminescence; normalized to butyrate control;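 active = activation above a cutoff set at the mean of all screened compounds plus 3 SD, cut at about 10% in these data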
FXN GAA850 act: activators of GAA850 frataxin (FXN) promoter | activation, % at 6 µM | 0.56% of 360,000 active | HEK293 lucGAA850 FXN promoter luciferase reporter, 24 h; percent of 10 µM SAHA response | AID 540364;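 active = activation above the average of all compounds screened plus 3 SD, cutoff fixed separately per campaign, cut at about 7.5% in these data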
DAX1 inh-1: inhibitors of DAX1 repression of SF-1 activated StAR promoter; AID 652010; inhibition, % at 6.8 µM; 1.1% of 370,000 active; HEK293T StAR-luciferase reporter, SF-1/DAX-1 repression relief;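 active = inhibition above the mean over all tested compounds plus 3 SD, cut at about 3.6% in these data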;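 also: higher inhibition means more luminescence from relief of DAX-1 repression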
hcDAF12 agonist: activators of H. contortus DAF-12 nuclear receptor. HEK293 hcDAF-12 lit1-tk-luc reporter, luminescence; 0% DMSO, 100% Δ7-dafachronic acid. activation, % at 6.8 µM. 1.4% of 370,000 active. AID 652067;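 active = activation above the mean of all tested compounds plus 3 SD, cut at about 5.5% in these data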
DAX1 inh-2: NR0B1 (DAX1) inhibition; inhibition, % at 6.75 µM; 0.99% of 340,000 active; AID 504766; P51843; HEK293 Gal4-DAX1 luciferase reporter, luminescence;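 active = inhibition above the mean over all tested compounds plus 3 SD, cut at about 4.2% in these data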;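 also: inhibition shows as a rise in luminescence from relieved DAX1 repression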
GAA30 counter: GAA30 FXN promoter activation counter-screen. shares compounds with FXN GAA850 act. HEK293 lucGAA30 FXN promoter luciferase, 24 h; DMSO = 0%, 5 µM ipriflavone = 100%. activation, % at 6 µM. 66% of 1,900 active. AID 588350;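 active = mean activation above the mean of solvent-only control wells plus 3 SD, cut at about 22% in these data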;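 also: counterscreen of GAA850 promoter hits where activity marks nonselective or luminescence artifacts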
GAA850 confirm: GAA850 FXN promoter activation confirmation. shares compounds with FXN GAA850 act. HEK293 lucGAA850 FXN promoter luciferase reporter, 24 h; 100% = activation by SAHA. activation, % at 6 µM. 86% of 1,900 active;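 active = mean activation above a set limit taken from the primary screen, cut at about 8% in these data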
DAX1 inh confirm: NR0B1 (human) inhibition, confirmation | shares compounds with DAX1 inh-1 | HEK293T StAR-promoter luciferase reporter, SF-1/DAX-1 repression | inhibition, % at 6.8 µM | 87% of 2,400 active | AID 652134;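 active = inhibition above the average of every tested compound plus 3 SD, cut at about 3.8% in these data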;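 also: active compounds raise luminescence by relieving repression of the StAR reporter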
Target sequence (P51843 whole entry, looked up): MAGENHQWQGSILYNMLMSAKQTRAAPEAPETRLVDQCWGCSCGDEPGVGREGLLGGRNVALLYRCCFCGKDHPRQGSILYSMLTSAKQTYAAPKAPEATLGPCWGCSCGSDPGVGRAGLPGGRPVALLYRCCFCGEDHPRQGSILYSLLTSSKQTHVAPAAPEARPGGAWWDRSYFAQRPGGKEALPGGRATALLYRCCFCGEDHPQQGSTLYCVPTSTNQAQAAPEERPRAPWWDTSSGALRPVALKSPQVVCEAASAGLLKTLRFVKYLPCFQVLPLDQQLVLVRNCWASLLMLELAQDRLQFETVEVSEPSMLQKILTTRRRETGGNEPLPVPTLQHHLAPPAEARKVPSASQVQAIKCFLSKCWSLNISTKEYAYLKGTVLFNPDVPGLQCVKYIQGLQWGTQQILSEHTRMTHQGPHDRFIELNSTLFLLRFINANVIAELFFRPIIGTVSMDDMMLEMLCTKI
SF1 mutant ctr: counter-screen for DAX1 inhibitors: nonselective inhibitors with SF-1 AF2 mutant | 78% of 2,400 active | HEK293 StAR-luciferase, luminescence | inhibition, % at 6.8 µM | AID 652136 | shares compounds with DAX1 inh-1;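 active = inhibition above the mean of all tested compounds plus 3 SD, cut at about 3% in these data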
Hits are given with their value; - = inactive; . = no result shown.

SMILES	ssDAF12 agonist	hgDAF-12 ag	FXN GAA850 act	DAX1 inh-1	hcDAF12 agonist	DAX1 inh-2	GAA30 counter	GAA850 confirm	others
O=[N+]([O-])c1ccc(O)c([N+](=O)[O-])c1	-	-	-	-	-	-	.	.
Brc1ccc2[nH]cc(C=NN3CCCCCC3)c2c1	-	-	-	-	-	-	.	.
Cn1cccc1/C=C1\C(=O)NC(=O)N(Cc2ccco2)C1=O	-	-	-	-	-	-	.	.
O=C1NC(=O)N(Cc2ccco2)C(=O)/C1=C/C=C/c1ccco1	-	-	10	-	-	-	-	26
Cc1ccc(N)c(C(=O)c2ccc(Br)cc2)c1	-	-	-	-	-	-	.	.
OCC1CN1C1CCCCC1 (centres undefined)	-	-	-	-	-	-	.	.
C/C(=N\N1CCCCC1c1cccnc1)c1c(O)n(C2CCCCC2)c(=S)[nH]c1=O (centres undefined)	-	-	8.2	-	-	-	-	17
O=C1CC(=O)N(Cc2ccccc2)C(=S)N1	-	-	-	-	-	-	.	.
CCCC/C(C)=C/[C@@H](NP(=O)(c1ccccc1)c1ccccc1)c1ccccc1	-	-	9.2	-	-	-	-	-
Cc1ccc(N)c(N)c1	-	-	-	6.6	-	-	.	.	DAX1 inh confirm=5.5;SF1 mutant ctr=3.2
Cc1ccc(N2C(=O)NC(=O)/C(=C\C=C\c3ccco3)C2=O)cc1C	-	-	8.4	-	-	-	-	-
COC1/C=C/C=C(\C)Cc2cc(O)c(Cl)c(c2)N(C)C(=O)CC(OC(=O)C(C)C)C2(C)OC2C(C)C2CC1(O)NC(=O)O2 (centres undefined)	-	-	19	-	-	-	-	21
O=C1NC(=O)N(c2ccccc2)C(=O)/C1=C/C=C/c1ccco1	-	-	-	-	-	-	.	.
C[C@@H]1CN([C@H](C)CO)C(=O)CCCn2cc(nn2)CO[C@H]1CN(C)C(=O)Oc1cccc2ccccc12	-	-	-	-	-	-	.	.
O=C1NC(=O)N(Cc2ccccc2)C(=O)/C1=C\C=C\c1ccco1	-	-	13	-	-	-	-	31
CC(C)(O)C(=O)Nc1ccc([N+](=O)[O-])c(C(F)(F)F)c1	-	-	12	-	-	-	-	-
CNC(C(=O)c1ccccc1)C(OC)c1ccc(C)cc1 (centres undefined)	-	-	-	-	-	-	.	.
COC(=O)N1Cc2ccccc2-n2nncc2C1	-	-	-	-	-	-	.	.
CN1CCN(c2ccc3c(c2)S(=O)(=O)c2ccccc2C3=O)CC1	-	-	8.8	-	-	-	97	35
O=C(c1cc2cc3ccc(Cl)cc3nc2o1)N1CCC2(CC1)OCCO2	-	-	-	-	-	-	.	.
C[C@@H]1CN([C@@H](C)CO)C(=O)CCCn2nncc2CO[C@H]1CN(C)C(=O)Oc1ccccc1	-	-	-	-	-	-	.	.
COc1cc2c(cc1OC)CN(c1ccc([N+](=O)[O-])c(C(F)(F)F)c1)CC2	-	-	-	-	-	-	.	.
c1cncc(C2CCCCN2)c1 (centres undefined)	-	-	-	-	-	-	.	.
CN1C(=O)/C(=C\c2ccc(N3CCCCC3)o2)C(=O)NC1=S	-	-	-	-	-	-	.	.
CCCCCP(=O)(O)c1ccccc1	-	-	-	-	-	-	.	.
SMILES	ssDAF12 agonist	hgDAF-12 ag	FXN GAA850 act	DAX1 inh-1	hcDAF12 agonist	DAX1 inh-2	GAA30 counter	GAA850 confirm	others
COc1cccc(CNCCc2c[nH]c3ccccc23)c1OC	-	-	-	-	-	-	.	.
O=C1C=C2C=C[C@@H]3CC2(O1)[C@H]1CCCCN31	-	-	8.1	-	-	-	36	14
C=C1C(C)C2C(Cc3ccccc3)NC(=O)C23C(OC(C)=O)C=CC(C)(O)CC(C)CC=CC3C1O (centres undefined)	-	-	7.6	3.8	-	4.2	-	23
O=[N+]([O-])c1ccc(Cl)c([N+](=O)[O-])c1	-	-	8.0	-	-	-	38	78
CCNC(=O)[C@H]1O[C@@H](n2cnc3c(N)ncnc32)[C@H](O)[C@@H]1O	-	-	8.6	-	-	-	35	18
Cc1ccc(N2C(=O)NC(=O)/C(=C\C=C\c3ccco3)C2=O)cc1	-	-	8.0	-	-	-	-	20
O=C1C2(c3ccccc3)CN3CN(C2)CC1(c1ccccc1)C3	-	-	-	-	-	-	.	.
CN(C)C1C(=O)C(C(N)=O)=C(O)C2(O)C(=O)C3=C(O)c4c(O)cccc4C(C)(O)C3C(O)C12 (centres undefined)	-	-	16	-	-	-	33	11
N#Cc1cn(C2OC(CO)C(O)C2O)c2ncnc(N)c12 (centres undefined)	-	-	14	-	-	-	48	-
O=C1C(=O)N(c2ccccc2)P(=O)(N(CCCl)CCCl)N1c1ccccc1	-	12	-	8.1	-	-	.	.	DAX1 inh confirm=6.2;SF1 mutant ctr=3.0
CCCCN1CCN(C(=O)COc2cc(=O)n(C)c3ccccc23)CC1	-	-	.	-	-	.	.	.
COc1ccc(CNCCc2c[nH]c3ccccc23)c(OC)c1OC	-	-	8.1	-	-	-	-	8.7
c1cncc(C2Nc3cccc4cccc(c34)N2)c1	-	-	12	-	-	-	26	-
CC1CC2(C)C(=CC1=O)CCC1C3CCC(C)(O)C3(C)CC3OC312 (centres undefined)	-	-	-	-	-	-	.	.
COc1ccc(C(=O)C2CCCN(CCc3ccccc3)C2)cc1OC (centres undefined)	-	-	-	6.3	-	.	.	.	DAX1 inh confirm=6.0;SF1 mutant ctr=3.7
CN1C(=O)/C(=C/c2ccc(N3CCCCCC3)o2)C(=O)NC1=S	-	-	9.9	-	-	-	100	47
Cc1ccc(CN2Cc3ccc(Br)cc3-n3nncc3C2)cc1	-	-	.	-	-	.	.	.
Cn1cc(C(=O)OCC(=O)Nc2ccccc2)c2ccccc21	-	-	-	-	-	-	.	.
COc1ccc2[nH]c(C)c(CCNCc3cn(C)c4ccccc34)c2c1	-	-	-	-	-	-	.	.

Screens: PubChem BioAssay, The Scripps Research Institute Molecular Screening Center
